Screening data deposited in PubChem by The Scripps Research Institute Molecular Screening Center.
ADAM10 inh – ADAM10 inhibition, QFRET primary screen | O14672 | inhibition, % at 7 µM | recombinant ADAM10, EDANS/DABCYL FRET peptide cleavage, 3 h | hit rate 0.62% among 370,000;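 active means inhibition above a per-campaign cutoff equal to the mean of compounds falling between control-based bounds plus 3 SD, cut at about 20% in these data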
KLK7 zymogen act – proKLK7 (human) activation, primary screen; P49862; purified proKLK7, EDANS-DABCYL substrate fluorescence; 100% is mature enzyme control, 0% vehicle; activation, % at 7 µM; hit rate 0.9% among 370,000; AID 652039;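 active means activation above the mean of all tested compounds plus 3 SD, computed per campaign excluding outliers beyond control limits, cut at about 13% in these data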
PLCb3 inh – PLC-beta3 (human) inhibition, primary screen; Q01970; Purified PLC-beta3, fluorogenic substrate, fluorescence; inhibition, % at 12.2 µM; hit rate 0.18% among 370,000; in the data active means inhibition above about 11%
ADAM17 inh – inhibits human ADAM17. P78536. recombinant ADAM17, EDANS/DABCYL FRET peptide cleavage. inhibition, % at 6.95 µM. hit rate 0.83% among 370,000. AID 720648;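 active means inhibition above the mean of compounds lying between control limits plus 3 SD, set per campaign, cut at about 8.5% in these data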
PLC-gamma1 inh – inhibitors of human phospholipase C gamma1. P19174. purified PLC-gamma1, fluorogenic substrate, fluorescence. hit rate 0.84% among 370,000. inhibition, % at 12.2 µM; in the data active means inhibition above about 9.5%
ADAM10 counter – counter-screen for ADAM17 exosite inhibitors: inhibitors of human ADAM10 | hit rate 47% among 2,900 | recombinant ADAM10, EDANS/DABCYL FRET peptide cleavage, 3 h | inhibition, % at 6.95 µM | shares compounds with ADAM17 inh;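 active means mean inhibition over the triplicate runs exceeds the activity threshold set in the earlier primary screen, cut at about 20% in these data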
ADAM17 confirm – confirmation of inhibitors of human ADAM17 | shares compounds with ADAM17 inh | hit rate 65% among 2,900 | recombinant ADAM17, EDANS/DABCYL QFRET peptide cleavage | inhibition, % at 6.95 µM;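 active means mean inhibition across replicates above the hit cutoff set in the primary screen, cut at about 8.5% in these data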
Hits are given with their value. Shown are actives, neighbours in structure and some others; about 2.9% of the full set was active somewhere.

O=C(Nc1ccc(Nc2ccccc2)cc1)c1ccc(Cl)cc1Cl was read as ADAM10 inh inactive, KLK7 zymogen act inactive, PLCb3 inh inactive, ADAM17 inh 12, PLC-gamma1 inh inactive, ADAM10 counter 36 and ADAM17 confirm 25.
`Cc1ccc(C2CCC3(CCC(=O)N3CCO)CC2)cc1` (stereo not given) gave ADAM10 inh inactive, KLK7 zymogen act inactive, PLCb3 inh inactive, ADAM17 inh inactive and PLC-gamma1 inh inactive.
Screening CCN(CC)C(=O)N1CCC(NC(=O)Cc2ccccc2)CC1 returned ADAM10 inh inactive, KLK7 zymogen act inactive, PLCb3 inh inactive, ADAM17 inh 9.4, PLC-gamma1 inh inactive, ADAM10 counter inactive and ADAM17 confirm inactive.
Cc1ccccc1Nc1n[nH]c(C)c1[N+](=O)[O-] was read as ADAM10 inh inactive, KLK7 zymogen act inactive, PLCb3 inh inactive, ADAM17 inh inactive and PLC-gamma1 inh inactive.
N#Cc1cccc(NC(=O)c2cc(C3CCCCN3S(=O)(=O)c3ccccc3)on2)c1 (stereo not given) was read as ADAM10 inh inactive, KLK7 zymogen act inactive, PLCb3 inh inactive, ADAM17 inh 12.0, PLC-gamma1 inh inactive, ADAM10 counter inactive and ADAM17 confirm 12.3.
`Cc1ccc(-c2[nH]nc(N)c2N=Nc2ccccc2C)cc1` gave ADAM10 inh inactive, KLK7 zymogen act inactive, PLCb3 inh inactive, ADAM17 inh 9.7, PLC-gamma1 inh inactive, ADAM10 counter 25 and ADAM17 confirm 16.
For OC(c1ccc2ccccc2c1)c1ncc(-c2ccc(C(F)(F)F)cc2)[nH]1 (stereo not given) the results were ADAM10 inh inactive, KLK7 zymogen act inactive, PLCb3 inh inactive, ADAM17 inh 10.2, PLC-gamma1 inh inactive, ADAM10 counter 42.4 and ADAM17 confirm 22.8.
CCN(C[C@H]1N[C@@](C)(C(=O)OC)[C@H]2C(=O)N(Cc3ccccc3)C(=O)[C@@H]12)S(=O)(=O)c1ccc(C(C)(C)C)cc1 was read as ADAM10 inh inactive, KLK7 zymogen act inactive, PLCb3 inh inactive, ADAM17 inh 9.4, PLC-gamma1 inh inactive, ADAM10 counter 21 and ADAM17 confirm 13.
Screening O=c1cc(CSc2nnc(Nc3ccccc3)s2)nc2sccn12 returned ADAM10 inh inactive, KLK7 zymogen act inactive, PLCb3 inh inactive, ADAM17 inh inactive and PLC-gamma1 inh inactive.
Screening CCOC(=O)N1CCC(n2c(SCC(=O)Nc3ccccc3OC)nc3ccccc3c2=O)CC1 returned ADAM10 inh inactive, KLK7 zymogen act inactive, PLCb3 inh inactive, ADAM17 inh 10.2, PLC-gamma1 inh inactive, ADAM10 counter 28.8 and ADAM17 confirm 16.0.
Screening CCOC(=O)C1CCN(S(=O)(=O)c2cccc(-c3cn4cc(C)ccc4n3)c2)CC1 returned ADAM10 inh inactive, KLK7 zymogen act inactive, PLCb3 inh inactive, ADAM17 inh inactive and PLC-gamma1 inh inactive.
O=S1(=O)c2ccc(Br)cc2OC[C@@H](Cc2ccccc2)N1Cc1cn(Cc2ccc(C(F)(F)F)cc2)nn1 was read as ADAM10 inh inactive, KLK7 zymogen act inactive, PLCb3 inh inactive, ADAM17 inh inactive and PLC-gamma1 inh inactive.
Screening O=C(CSc1nc2cc(Cl)ccc2s1)Nc1cccc(S(=O)(=O)N2CCOCC2)c1 returned ADAM10 inh inactive, KLK7 zymogen act inactive, PLCb3 inh inactive, ADAM17 inh 11, PLC-gamma1 inh inactive, ADAM10 counter 20 and ADAM17 confirm 10.
O=C(c1c(F)c(F)c(F)c(F)c1F)N1CCc2ccccc21 was read as ADAM10 inh inactive, KLK7 zymogen act inactive, PLCb3 inh inactive, ADAM17 inh inactive and PLC-gamma1 inh inactive.
`COC(=O)C[C@@H]1CC[C@@H]2[C@@H](COc3ccc(NS(=O)(=O)c4ccc(F)cc4)cc3C(=O)N2C)O1` gave ADAM10 inh inactive, KLK7 zymogen act inactive, PLCb3 inh inactive, ADAM17 inh inactive and PLC-gamma1 inh inactive.
For CC(=NNc1cc(C)c2ccccc2n1)c1ccccn1 the results were ADAM10 inh inactive, KLK7 zymogen act inactive, PLCb3 inh inactive, ADAM17 inh inactive and PLC-gamma1 inh inactive.
For CC(C)N1CCCCC(NC(=O)c2c(F)cccc2F)C1=O (stereo not given) the results were ADAM10 inh inactive, KLK7 zymogen act inactive, PLCb3 inh inactive, ADAM17 inh inactive and PLC-gamma1 inh inactive.
